In PubChem BioAssay (NCI) one finds growth data, which are given here for 13 compounds.

The panel holds about 83,000 compounds, 20% with a hit somewhere; the sample as a whole holds those more often.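 Percent growth is the endpoint: 0 to 100 indicates growth inhibition (40 means 60% inhibition), 0 means no net growth, and negative values indicate cell death.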 Unmarked numbers belong to inactive results. Calls of active or inactive are those of the source. Rule for the calls: active = growth percent below 10; inactive = the rest.

Test systems include SK-MEL-2 melanoma; EKVX NSCLC; SN12C renal; UO-31 renal; TK-10 renal; ACHN renal; CAKI-1 renal; A498 renal; CCRF-CEM leukemia; MOLT-4 leukemia.
What all share (assay): NCI-60 one-dose screen, 48 h (100 = growth as untreated, 0 = no growth, -100 = all killed)
Conditions in all cases: 10 µM unless noted

Regarding `O=C(N/N=C/c1ccc(Br)o1)c1[nH]c2ccc(Br)cc2c1-c1ccccc1`, the growth is 3.4% (active) in the assay on SK-MEL-2 melanoma; 12.6% with EKVX NSCLC; -59.1% (active) in the assay on SN12C renal; -34% (active) in the assay on UO-31 renal; 9.96% (active) in the assay with TK-10 renal; -21.3% (active) in the assay with ACHN renal. Besides, the growth was 2.87% (active) in the assay with CAKI-1 renal, -7.37% (active) in the assay on A498 renal, 4.07% (active) in the assay with CCRF-CEM leukemia and -0.952% (active) in the assay with MOLT-4 leukemia.

With `COc1ccc2[nH]c(=O)c(CSc3ccccc3Nc3nccc(-c4ccc(Cl)cc4)n3)cc2c1`, the growth is 57.9% in the assay on SK-MEL-2 melanoma; 60% in the assay on EKVX NSCLC; -2.68% (active) in the assay on SN12C renal; 45.8% with UO-31 renal; 90.3% in the assay with TK-10 renal; 31% with ACHN renal. In addition, the growth in the assay with CAKI-1 renal was -1.64% (active); in the assay with A498 renal, 85.8%; in the assay on CCRF-CEM leukemia, 28.4%; with MOLT-4 leukemia it was -2.12% (active).

On to `COc1ccc(C(=O)NNC(=O)CSc2nc3sc4c(c3c(=O)n2-c2ccc(Cl)cc2)CCCC4)cc1`, for which the growth in the assay on SK-MEL-2 melanoma is 92.2%; in the assay on EKVX NSCLC it was 55.1%; in the assay on SN12C renal, 29.5%; in the assay on UO-31 renal it was 65.1%; with TK-10 renal it was 143%; in the assay on ACHN renal, 85.7%. For the same compound, the growth is 74% in the assay with CAKI-1 renal, 124% in the assay on A498 renal, 70.4% with CCRF-CEM leukemia and 63.7% in the assay on MOLT-4 leukemia.

Consider `COc1ccc(/C=C/C(=O)c2ccc(OC)c(S(N)(=O)=O)c2)c(C(F)(F)F)c1`, for which the growth was 60.8% in the assay on SK-MEL-2 melanoma; 14.5% with EKVX NSCLC; 8.16% (active) in the assay with SN12C renal; 25.6% in the assay with UO-31 renal; 77.9% with TK-10 renal; 9.82% (active) with ACHN renal. Moreover, the growth with CAKI-1 renal was 24.7%; in the assay with A498 renal, 195%; in the assay with CCRF-CEM leukemia, 2.27% (active); in the assay with MOLT-4 leukemia, -0.0099% (active).

As to `CCc1ccccc1-c1nc(CN[C@@H]2C[C@@H]3C[C@H]([C@H]2C)C3(C)C)c(C)o1`, the growth is -83.6% (active) with SK-MEL-2 melanoma; -81.8% (active) in the assay with EKVX NSCLC; -79.3% (active) with SN12C renal; -87.8% (active) in the assay with UO-31 renal; -88.9% (active) with TK-10 renal; -97.9% (active) in the assay on ACHN renal. In addition, the growth was -95% (active) in the assay on CAKI-1 renal, -90.9% (active) with A498 renal, 3.82% (active) in the assay on CCRF-CEM leukemia and -28.2% (active) in the assay on MOLT-4 leukemia.

In the case of `OC(c1ccccc1)(c1ccccc1)C1CCN(c2ccc3nnc(Cl)n3n2)CC1`, the growth with SK-MEL-2 melanoma is 31.3%; with EKVX NSCLC, 19.9%; in the assay on SN12C renal, 50.1%; in the assay on UO-31 renal it was -74.1% (active); with TK-10 renal, 49.7%; in the assay with ACHN renal, 29.7%. For the same compound, the growth was 30.8% with CAKI-1 renal, 77.8% in the assay with A498 renal, 18.2% in the assay with CCRF-CEM leukemia and -2.45% (active) in the assay with MOLT-4 leukemia.

`N#Cc1cc(-c2ccnc(Nc3ccc(N4CCN(C5COC5)CC4)cc3)n2)ccc1N1CCCC1`: the growth is 84.5% in the assay on SK-MEL-2 melanoma; 90.9% in the assay with EKVX NSCLC; 52.1% in the assay with SN12C renal; 30.5% with UO-31 renal; 66.9% in the assay with TK-10 renal; 50.3% in the assay with ACHN renal. Also, the growth in the assay on CAKI-1 renal was 18.1%; in the assay on A498 renal, 71.2%; in the assay on CCRF-CEM leukemia, 43.4%; with MOLT-4 leukemia, 40.4%.

Turning to `CC(=O)Nc1ccc(S(=O)(=O)Nc2ccc(-c3ccc4c(c3)NC(=O)/C4=C\c3ccc[nH]3)cc2)cc1`, the growth with SK-MEL-2 melanoma is 93.8%; in the assay on EKVX NSCLC it was 55.6%; in the assay with SN12C renal it was 100%; in the assay on UO-31 renal, 73.1%; with TK-10 renal, 69.3%; with ACHN renal, 75.5%. Moreover, the growth in the assay on CAKI-1 renal is 76.7%; with A498 renal, 139%; with CCRF-CEM leukemia, 80.2%; in the assay with MOLT-4 leukemia it was 71.6%.

Take `O=C(Nc1ccc(S(=O)(=O)N2CCCCC2)cc1)C(Cl)Cl`: the growth in the assay with SK-MEL-2 melanoma was 104%; with EKVX NSCLC, 95.4%; with SN12C renal it was 112%; with UO-31 renal, 97%; in the assay on TK-10 renal it was 103%; in the assay on ACHN renal, 109%. Besides, the growth is 97.9% in the assay on CAKI-1 renal, 111% with A498 renal, 127% with CCRF-CEM leukemia and 117% in the assay on MOLT-4 leukemia.

For the compound `COc1ccc2[nH]c(O)c(N=Nc3nc(-c4ccccc4)cs3)c2c1`, the growth was 83.7% in the assay on SK-MEL-2 melanoma; 14.4% in the assay with EKVX NSCLC; 2.85% (active) with SN12C renal; 4.1% (active) in the assay with UO-31 renal; 25.5% with TK-10 renal; -16.5% (active) in the assay with ACHN renal. Moreover, the growth in the assay with CAKI-1 renal is 14%; in the assay on A498 renal it was -34.8% (active); with CCRF-CEM leukemia, 44%; in the assay with MOLT-4 leukemia, 42.5%.

For `COc1cc(CNC(=O)[C@]23CCC(C)(C)CC2C2=CCC4[C@@]5(C)CCC(OC(C)=O)C(C)(C)C5CC[C@@]4(C)[C@]2(C)CC3)ccc1OCc1cn(-c2ccc(Cl)cc2Cl)nn1` (stereo not given in full), the growth in the assay on SK-MEL-2 melanoma is 99.8%; in the assay on EKVX NSCLC it was 86.5%; with SN12C renal it was 94.1%; with UO-31 renal it was 80.2%; with TK-10 renal, 134%; in the assay on ACHN renal it was 101%. The growth with CAKI-1 renal is 77.9%; in the assay on A498 renal, 146%; in the assay with CCRF-CEM leukemia, 98.2%; with MOLT-4 leukemia, 104%.

For `COc1ccc(C(=O)c2cc(C(C)=O)c3c(C)cc(C)cn23)cc1`, the growth with SK-MEL-2 melanoma was 70.9%; in the assay on EKVX NSCLC, 49.4%; in the assay with SN12C renal it was 55%; in the assay on UO-31 renal, 67.5%; with TK-10 renal, 57.4%; in the assay on ACHN renal it was 56.6%. For the same compound, the growth with CAKI-1 renal was 38.6%; with A498 renal, 86.1%; with CCRF-CEM leukemia, 104%; in the assay with MOLT-4 leukemia, 82.3%.

Regarding `COc1ccc(-c2cc(C)nc3[nH]c(=O)sc23)cc1`, the growth was 100% with SK-MEL-2 melanoma; 89.5% in the assay on EKVX NSCLC; 43.2% in the assay with SN12C renal; 3.27% (active) with UO-31 renal; 17.1% with TK-10 renal; 31.9% in the assay with ACHN renal. Also, the growth with CAKI-1 renal was 40.5%; in the assay with A498 renal, 6.1% (active); in the assay with CCRF-CEM leukemia, 81.5%; in the assay on MOLT-4 leukemia it was 86.8%.
